Measured values: PubChem BioAssay (NCATS)
“And” between values parts separate entries of the source, which are not always exact repeats. Equal values may be shown once. Records with an inconclusive call do not appear. The source made the active and inactive calls. Unless noted, calls come from the whole dose curve; as a rule, active = well fitted curve in the direction sought with a large enough effect; inconclusive = small, poorly fitted or top-dose-only effect, or another doubt; inactive = no such curve, though single readings can be large; an effect the other way counts as inactive or inconclusive.

Key:
[1] = Cell Viability - MRC5 (AID 434; calls by dose curve;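 note: potency is the fitted concentration of half-maximal effect; cells exposed to compound for 40 hours at 37 °C; potency reflects cytotoxicity seen as loss of intracellular ATP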); settings: MRC5 lung fibroblast viability, qHTS
Outline: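 AC50 values come from Hill-equation fits of intracellular ATP loss, measured by CellTiter-Glo luminescence. Normal lung fibroblasts (MRC5) had 40 hr compound treatment at 37 C, normalized between DMSO and 100 uM tamoxifen.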

[2] = Cellular Toxicity (caspase-3) HepG2 (AID 654); settings: HepG2 caspase-3 activation, luminescence; series mostly up to 92.2 µM;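 note: cells exposed to compound for 16 hours before reading; 0% = DMSO alone and 100% = caspase signal from 100 µM tamoxifen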
Outline: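 Caspase 3/7 activation in HepG2 is measured as rising luminescence after a 16 hr treatment at 37 °C. Values are scaled between DMSO basal and 100 uM tamoxifen, and AC50 is fitted with the Hill equation.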

[3] = Cellular Toxicity (caspase-3) HUV-EC-C (AID 656); settings: HUV-EC-C cells, caspase-3 activation (apoptosis); series mostly up to 92.2 µM
Outline: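 qHTS; HUV-EC-C, 1000 cells/well; 5 hr settle, 16 hr cmpd, 37°C; Caspase-Glo 3/7, 20 min RT; luminescence. Norm: DMSO = 0%, tamoxifen 100 uM = 100%. Hill-fit AC50.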

[4] = Cellular Toxicity (caspase-3) SHSY5Y (AID 657); settings: SH-SY5Y caspase-3 activation; series mostly up to 91.7 µM
Outline: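 qHTS, SH-SY5Y, 1500 cells/well, 5 h pre-incubation 37 °C; compound 16 h 37 °C; Caspase-Glo 3/7 1 h RT; luminescence. Norm.: DMSO = 0, 10 uM staurosporine = 100%. Hill fit → AC50.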

[5] = Cellular Toxicity (caspase-3) BJ (AID 658); settings: BJ fibroblasts, luminescence; Potency: caspase-3 activation; series mostly up to 91.7 µM
Outline: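 Caspase-Glo 3/7 luminescence, read 1 hr after reagent at room temperature, in normal BJ fibroblasts exposed 16 hours at 37 °C. AC50 values from Hill-equation concentration-response, scaled between DMSO basal and 10 uM staurosporine as 100%.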

[6] = Cellular Toxicity (caspase-3) MRC-5 (AID 659); settings: MRC-5 cells, luminescence, normalized: DMSO 0%, 10 µM staurosporine 100%; series mostly up to 91.7 µM
Outline: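 Luminescent Caspase-Glo 3/7 read-out (1 h, room temperature) after a 16 h, 37 °C compound exposure of MRC-5 lung fibroblasts at 1500 cells/well. Concentration-response AC50 from Hill equation; 0% DMSO, 100% 10 uM staurosporine.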

[7] = Cellular Toxicity (caspase-3) Mesangial (AID 660); settings: mesangial cells, normalized: DMSO 0%, 100 µM tamoxifen 100%; series mostly up to 91.7 µM;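 note: combined caspase 3 and 7 activity read by Caspase-Glo luminescence; cells exposed to compound for 16 h before the caspase read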
Outline: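 Seed cells derived from normal human renal glomeruli, incubate 5 h, add compounds across concentrations and incubate 16 h at 37 °C. Caspase 3/7 activation is then quantified by luciferase light, with AC50 derived by Hill modeling.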

[8] = Cellular Toxicity (caspase-3) SK-N-SH (AID 661); settings: SK-N-SH caspase-3 activation, qHTS, DMSO as zero, staurosporine as full; series mostly up to 91.7 µM
Outline: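 Cells were seeded and incubated 5 hr at 37 °C, dosed with compound over a concentration range for 16 hr, then given Caspase-Glo 3/7 reagent for 1 hr at room temperature before luminescence reading.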

[9] = Cellular Toxicity (caspase-3) H-4-II-E (AID 663); settings: H-4-II-E rat hepatoma; Potency: caspase-3 activation; series mostly up to 92.2 µM;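 note: cells exposed to compound for 16 hr before readout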
Outline: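 Caspase 3/7 activation measured by luminescent aminoluciferin substrate cleavage after 16 hr compound treatment of H-4-II-E cells in complete medium. Increase normalized between DMSO (basal) and 100 uM tamoxifen (100%); Hill-equation AC50 from concentration-response.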

[10] = Cellular Toxicity (caspase-3) Hek293 (AID 664); settings: HEK293 caspase-3 activation, DMSO = 0%, 100 µM tamoxifen = 100%; at 92.2 µM (top of the series);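 note: cells exposed to compound for 16 h at 37 °C before readout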
Outline: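 qHTS, HEK293 (human embryonic kidney), 16 h cpd exposure in complete medium. Caspase-3/7 activation = luminescence increase; normalized to DMSO/100 uM tamoxifen; Hill-fit AC50.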

[11] = Cellular Toxicity (caspase-3) N2a (AID 665); settings: N2a cells, luminescence, normalized: DMSO 0%, 10 µM staurosporine 100%; series mostly up to 92.2 µM;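 note: compound exposure lasted 16 h at 37 °C before readout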
Outline: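 Caspase-3/7 activation, measured as increased luminescence from aminoluciferin release, is quantified in mouse N2a cells exposed to compounds for 16 h. Values are normalized to DMSO and 10 uM staurosporine, with AC50 derived by Hill modelling.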

[12] = Cellular Toxicity (caspase-3) Renal Proximal Tubule (AID 667); settings: renal proximal tubule cells, primary cells freshly taken from rat; Potency: caspase-3 activation; series mostly up to 91.7 µM;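 note: cells exposed to compound for 16 hours at 37 °C before detection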
Outline: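 AC50 derived by standard Hill fit of concentration-response data, normalized between DMSO basal and 10 uM staurosporine as 100% stimulation. Cells: primary rat kidney proximal tubule, 16 h treatment at 37 °C.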

[13] = MultiTox-Fluor Cytotoxicity Assay - LYMP1-001 - Dead Cells (AID 946); settings: LYMP1-001 lymphoblastoid cells, dead-cell protease fluorescence; series mostly up to 92.2 µM;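 note: 0% = DMSO and 100% = tetraoctylammonium bromide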
Outline: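 LYMP1-001 lymphoblastoid cells (2500/well) treated 16 h at 37 C. Dead-cell protease cleavage of bis-AAF-R110 read at Ex/Em 485/520. Normalized to DMSO and 15 uM tetraoctylammonium bromide; AC50 from Hill fits.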

[14] = MultiTox-Fluor Cytotoxicity Assay - LYMP1-003 - Dead Cells (AID 961); settings: LYMP1-003 lymphoblastoid cells, dead-cell protease fluorescence; series mostly up to 92.2 µM;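 note: 0% = DMSO and 100% = tetraoctylammonium bromide; nearly all actives have a fitted effect of over 70% in size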
Outline: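 LYMP1-003 human lymphoblastoid cells (2500/well) exposed to compound 16 h at 37 C in complete medium; dead-cell protease read with bis-AAF-R110 fluorescence (Ex/Em 485/520) after 60 min at room temperature. Normalized to DMSO and 15 uM tetraoctylammonium bromide; AC50 from Hill fit.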

[15] = MultiTox-Fluor Cytotoxicity Assay - LYMP1-003 - Live Cells (AID 962); settings: LYMP1-003 lymphoblastoid cells, MultiTox-Fluor live-cell protease fluorescence; series mostly up to 92.2 µM;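 note: 0% = DMSO only and full loss = 92 µM tetraoctylammonium bromide; cytotoxic hits lower the live-cell protease signal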
Outline: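 Acute cytotoxicity is scored as a drop in live-cell protease activity in human lymphoblastoid LYMP1-003 cells after 16 hr compound exposure at 37 C. AC50 values come from Hill-equation modelling of concentration-response data.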

[16] = Cell Viability - LYMP1-003 - Assay at 24 hr (AID 963); settings: LYMP1-003 lymphoblastoid cell viability; series mostly up to 92.2 µM;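 note: plate controls were DMSO only for no effect and tetraoctylammonium bromide positive control for full effect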
Outline: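 Cytotoxicity is scored as a concentration-dependent fall in ATP-linked luciferase signal in human lymphoblastoid LYMP1-003 cells treated 24 hr at 37 C in complete culture medium.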

[17] = Cell Viability - LYMP1-002 - Assay at 24 hr (AID 993); settings: LYMP1-002 lymphoblastoid cells viability; series mostly up to 92.2 µM; note: % is set by controls: 0 for no effect and ±100 for the full control effect
Outline: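 Acute toxicity is measured as concentration-dependent loss of cellular ATP in a human lymphoblastoid line (Coriell LYMP1-002) after 24 h treatment in complete medium. ATP is quantified by luciferase luminescence and AC50 derived by Hill modelling.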

[18] = qHTS Assay for Identification of Small Molecule Inducers of Hypoxia Response (AID 2120; active = well fitted curve in the direction sought with a large enough effect in the signal ratio, with a control signal flat, not every such curve was filed as active; the % refers to the signal ratio; note: 0% is about no effect); settings: hypoxia response reporter cells, beta-lactamase ratio readout; series mostly up to 104 µM
Outline: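 Cell-based qHTS for reporter induction: hypoxia response element controlled beta-lactamase in ME-180 cells. Compounds incubated 17 h at 37 degrees C; activity from blue/green (460/530 nm) ratio, inducers ranked by AC50.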

[19] = target: Peroxisome proliferator-activated receptor alpha (Homo sapiens) (UniProt Q07869); experiment: qHTS assay for small molecule agonists of the peroxisome proliferator-activated receptor alpha (PPARalpha) signaling pathway (AID 651778); settings: PathHunter PPARalpha complementation, chemiluminescence, 6 h; max response: active compounds read high; note: % of control where 0% means no effect
Sequence of Peroxisome proliferator-activated receptor alpha (Homo sapiens) (Q07869 whole entry, looked up): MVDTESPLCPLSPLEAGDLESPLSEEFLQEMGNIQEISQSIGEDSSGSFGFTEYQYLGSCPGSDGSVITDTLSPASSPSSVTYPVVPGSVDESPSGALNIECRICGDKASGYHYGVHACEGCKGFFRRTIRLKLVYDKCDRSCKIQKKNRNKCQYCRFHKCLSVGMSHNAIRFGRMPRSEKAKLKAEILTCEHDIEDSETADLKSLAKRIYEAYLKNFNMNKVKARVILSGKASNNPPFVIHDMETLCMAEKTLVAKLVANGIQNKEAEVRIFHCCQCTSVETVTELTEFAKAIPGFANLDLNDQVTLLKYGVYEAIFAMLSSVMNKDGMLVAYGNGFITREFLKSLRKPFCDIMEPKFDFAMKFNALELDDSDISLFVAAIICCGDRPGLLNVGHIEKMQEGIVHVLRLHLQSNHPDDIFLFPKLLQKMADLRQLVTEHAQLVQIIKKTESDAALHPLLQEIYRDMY
Outline: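 Chemiluminescence from complemented enzyme reported PPARalpha activation in cells after 6 hr of compound treatment at 37 C. The detection reagent was incubated for 60 min at room temperature, and compounds were scored as agonists.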

[20] = qHTS assay for cell viability of the p53RE-bla HCT-116 cell line (AID 743292); settings: p53RE-bla HCT-116 viability, ATP luminescence, 16 h; series mostly up to 95 µM; note: % is set by controls: 0 for no effect and ±100 for the full control effect; nearly all actives have a fitted effect of over 55% in size
Outline: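 Compound-exposed HCT-116 (p53RE-bla) cells, 4,000 per well, were kept 16 h at 37 C following a 5 h preincubation. Cell number was estimated from total ATP by CellTiter-Glo luminescence read after 30 min at room temperature.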

CC(C)OCC1CO1 (stereo not given)
inactive: Potency [1] > 92 µM | Potency [2] | Potency [3] | Potency [4] | Potency [5] | outcome [6] | outcome [7] | outcome [8] | Potency [9] | caspase-3 activation [10] -0.484% | outcome [11] | Potency [12] | Potency [13] | Potency [14] | Potency [15] | Potency [16] | Potency [17] | Potency [18] | max response [19] -4.21% | Potency [20]

Cc1ccc(N)cc1[N+](=O)[O-]
inactive: Potency [1] > 92 µM | Potency [2] | Potency [3] | Potency [4] | Potency [5] | outcome [6] | outcome [7] | outcome [8] | Potency [9] | caspase-3 activation [10] -1.57% | outcome [11] | Potency [12] | Potency [13] | Potency [14] | Potency [15] | Potency [16] | Potency [17] | Potency [18] | max response [19] -0.223% | Potency [20]

Cc1ccc(C(=O)O)cc1[N+](=O)[O-]
inactive: Potency [1] > 92 µM | Potency [2] | Potency [3] | Potency [4] | Potency [5] | outcome [6] | outcome [7] | outcome [8] | Potency [9] | caspase-3 activation [10] -1.69% | outcome [11] | Potency [12] | Potency [13] | Potency [14] | Potency [15] | Potency [16] | Potency [17] | Potency [18] | max response [19] -2.73% | Potency [20]

CCCCCCc1ccc(-c2ccc(C#N)cc2)cc1
inactive: Potency [1] > 92 µM | Potency [2] | Potency [3] | Potency [4] | Potency [5] | outcome [6] | outcome [7] | outcome [8] | Potency [9] | caspase-3 activation [10] 0.233% | outcome [11] | Potency [12] | Potency [13] | Potency [14] | Potency [15] | Potency [16] | Potency [17] | Potency [18] | max response [19] -3.23% | Potency [20]

C=CC1CO1 (stereo not given)
inactive: Potency [1] > 92 µM | Potency [2] | Potency [3] | Potency [4] | Potency [5] | outcome [6] | outcome [7] | outcome [8] | Potency [9] | caspase-3 activation [10] -0.428% | outcome [11] | Potency [12] | Potency [13] | Potency [14] | Potency [15] | Potency [16] | Potency [17] | Potency [18] | max response [19] 1.5% | Potency [20]

CCCCC(CC)COCCCN (stereo not given)
inactive: Potency [1] > 92 µM | Potency [2] | Potency [3] | Potency [4] | Potency [5] | outcome [6] | outcome [7] | outcome [8] | Potency [9] | caspase-3 activation [10] -1.34% | outcome [11] | Potency [12] | Potency [13] | Potency [14] | Potency [15] | Potency [16] | Potency [17] | Potency [18] | max response [19] -9.53% | Potency [20]

COc1ccc(C(=O)Nc2ccccc2)cc1[N+](=O)[O-]
inactive: Potency [1] > 92 µM | Potency [2] | Potency [3] | Potency [4] | Potency [5] | outcome [6] | outcome [7] | outcome [8] | Potency [9] | caspase-3 activation [10] -1.89% | outcome [11] | Potency [12] | Potency [13] | Potency [14] | Potency [15] | Potency [16] | Potency [17] | Potency [18] | max response [19] -0.106% | Potency [20]

CCNC(=S)NCC
inactive: Potency [1] > 92 µM | Potency [2] | Potency [3] | Potency [4] | Potency [5] | outcome [6] | outcome [7] | outcome [8] | Potency [9] | caspase-3 activation [10] -2.38% | outcome [11] | Potency [12] | Potency [13] | Potency [14] | Potency [15] | Potency [16] | Potency [17] | Potency [18] | max response [19] -2.88% | Potency [20]

Nc1cc(C(=O)O)c(O)c(S(=O)(=O)O)c1
inactive: Potency [1] > 92 µM | Potency [2] | Potency [3] | Potency [4] | Potency [5] | outcome [6] | outcome [7] | outcome [8] | Potency [9] | caspase-3 activation [10] 0.407% | outcome [11] | Potency [12] | Potency [13] | Potency [14] | Potency [15] | Potency [16] | Potency [17] | Potency [18] | max response [19] -5.08% | Potency [20]

OCC(CO)(CBr)CBr
inactive: Potency [1] > 92 µM | Potency [2] | Potency [3] | Potency [4] | Potency [5] | outcome [6] | outcome [7] | outcome [8] | Potency [9] | caspase-3 activation [10] -0.451% | outcome [11] | Potency [12] | Potency [13] | Potency [14] | Potency [15] | Potency [16] | Potency [17] | Potency [18] | max response [19] -0.558% and -3.38% | Potency [20]

O=[N+]([O-])c1ccc(F)cc1F
inactive: Potency [1] > 92 µM | Potency [2] | Potency [3] | Potency [4] | Potency [5] | outcome [6] | outcome [7] | outcome [8] | Potency [9] | caspase-3 activation [10] -0.155% | outcome [11] | Potency [12] | Potency [13] | Potency [14] | Potency [15] | Potency [16] | Potency [17] | Potency [18] | max response [19] -5.98% | Potency [20]

CC(=O)OC1CC(C)OC(C)O1 (stereo not given)
inactive: Potency [1] > 92 µM | Potency [2] | Potency [3] | Potency [4] | Potency [5] | outcome [6] | outcome [7] | outcome [8] | Potency [9] | caspase-3 activation [10] 2.93% | outcome [11] | Potency [12] | Potency [13] | Potency [14] | Potency [15] | Potency [16] | Potency [17] | Potency [18] | max response [19] -4.25% and 0.0018% | Potency [20]
